“And” between values parts separate entries of the source, which are not always exact repeats. Equal values may be shown once. The source made the active and inactive calls. Where a call stands in place of a potency, no number is given. Unless noted, calls come from the whole dose curve; as a rule, active = well fitted cell-killing curve with a large enough effect in the repeat runs; inconclusive = weak or mixed curves, or effect the other way; inactive = no such curve, though single readings can be large or run the other way.

Glucocorticoid receptor (Homo sapiens), sequence (P04150 whole entry, looked up): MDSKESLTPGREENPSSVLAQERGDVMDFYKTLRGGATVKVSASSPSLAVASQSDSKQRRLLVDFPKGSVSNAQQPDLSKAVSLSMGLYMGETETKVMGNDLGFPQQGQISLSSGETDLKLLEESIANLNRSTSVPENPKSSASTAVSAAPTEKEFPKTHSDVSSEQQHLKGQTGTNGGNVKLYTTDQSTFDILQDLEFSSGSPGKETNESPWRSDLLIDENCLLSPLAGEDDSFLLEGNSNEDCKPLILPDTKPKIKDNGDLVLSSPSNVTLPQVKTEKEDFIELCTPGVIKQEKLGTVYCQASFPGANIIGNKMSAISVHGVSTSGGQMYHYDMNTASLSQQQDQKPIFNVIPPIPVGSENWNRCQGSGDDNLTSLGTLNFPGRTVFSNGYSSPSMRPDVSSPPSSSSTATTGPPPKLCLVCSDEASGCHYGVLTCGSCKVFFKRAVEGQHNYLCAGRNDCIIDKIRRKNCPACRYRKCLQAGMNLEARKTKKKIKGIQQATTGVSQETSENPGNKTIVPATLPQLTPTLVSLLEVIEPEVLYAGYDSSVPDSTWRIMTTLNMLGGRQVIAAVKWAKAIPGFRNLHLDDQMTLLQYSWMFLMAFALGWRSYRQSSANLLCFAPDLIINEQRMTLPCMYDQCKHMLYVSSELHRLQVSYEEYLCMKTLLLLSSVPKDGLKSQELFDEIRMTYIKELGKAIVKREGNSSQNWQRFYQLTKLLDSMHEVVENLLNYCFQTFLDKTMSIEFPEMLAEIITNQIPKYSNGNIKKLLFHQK

One test addresses Glucocorticoid receptor (Homo sapiens) (UniProt P04150). In words: qHTS assay to identify small molecule agonists of the glucocorticoid receptor (GR) signaling pathway (AID 720691; active = well fitted activation curve with a large enough effect in the signal ratio in the repeat runs, not every such curve was filed as active; inconclusive = weak or mixed curves, or effect the other way; inactive = no such curve, though single readings can be large or run the other way; the % refers to the signal ratio). Conditions: GR-bla HeLa, beta-lactamase reporter ratio, 18 h; activation: at 62.4 µM (top of the series). The procedure, abridged:
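HeLa GR-bla reporter line; cells pre-incubated 4 h, compound in DMSO 18 h at 37 C; LiveBLAzer B/G FRET substrate 2 h RT; fluorescence intensity read-out.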
For orientation: In qHTS, concentration-response curves come from the screen itself.
Take `CSC(=O)c1c(C(F)F)nc(C(F)(F)F)c(C(=O)SC)c1CC(C)C`: the Potency result is “inactive”.

Regarding `CCOP(=O)(OCC)Oc1cc(C)nc(C(C)C)n1`, the Potency entry was “inactive”. Still for that read-out and setting: the entry for `CCC1COC(Cn2cncn2)(c2ccc(Cl)cc2Cl)O1` (configuration not stated) is “inactive”. Same read-out and setting: the entry for `Clc1ccc(C(Cl)(Cl)Cl)cc1Cl` is “inactive”; for `ClCBr` it is “inactive”. In the case of `CC(Cc1ccc2c(c1)OCO2)NO` (configuration not stated), the Potency entry is “inactive”. On the same count and under the same terms, the entry for `C[C@H]1[C@H](c2ccc(Cl)cc2)SC(=O)N1C(=O)NC1CCCCC1` is “inactive”; for `CCOP(=O)(OCC)Oc1nc(Cl)c(Cl)cc1Cl` it is “inactive”. As to `C[N+]1(C)[C@@H]2CC[C@H]1CC(OC(=O)C(CO)c1ccccc1)C2` (some centres not stated), the Potency result was “inactive”. The same measure, in the same setting: the entry for `CCOP(=S)(NC(C)C)Oc1ccccc1C(=O)OC(C)C` (configuration not stated) is “inactive”. For `O=S1(=O)OCC2C(CO1)C1(Cl)C(Cl)=C(Cl)C2(Cl)C1(Cl)Cl` (configuration not stated), the Potency result is “inactive”. Same read-out and setting: the entry for `O=C(O)CCCCCCNC1c2ccccc2CCc2ccccc21` is “inactive”. As for `Cc1cnc2c(C(=O)O)c(Cl)ccc2c1`, the Potency result was “inactive”.

As to `C#CCO`, the Potency entry was “inactive”.

Turning to `CCCCCCCc1ccc(O)cc1`, the Potency entry is “inactive”. Still for that read-out and setting: the entry for `S=C=NCCc1ccccc1` is “inactive”. The same measure, in the same setting: in the case of `CC1=C2C[C@H]3[C@@H](CC=C4C[C@@H](O)CC[C@@]43C)[C@@H]2CC[C@]12O[C@@H]1C[C@H](C)CN[C@H]1[C@H]2C` it was “inactive”; in that of `FC(F)C(F)(F)OCC(Cn1cncn1)c1ccc(Cl)cc1Cl` (configuration not stated), “inactive”. The same measure, in the same setting: in the case of `CCCCN(CCCC)C(=S)[S-].CCCCN(CCCC)C(=S)[S-].[Ni+2]` it was “inactive”. In the case of `COC(=O)/C=C(\C)OP(=O)(OC)OC`, the Potency entry was “inactive”. As to `CCN(CC)Cc1nccn1-c1ccc([N+](=O)[O-])cc1C(=O)c1ccccc1Cl`, the Potency result is “inactive”.

With `NC1CCC(CC2CCC(N)CC2)CC1` (configuration not stated), the Potency result is “inactive”. Still for that read-out and setting: in the case of `Nc1ccc(N=Nc2ccccc2)cc1` it was “inactive”; in that of `Clc1ccc(C(c2ccc(Cl)cc2)C(Cl)Cl)cc1`, “inactive”; in that of `Oc1cc(Cl)cc(Cl)c1`, “inactive”. For the compound `CCCCC(CC)COC(=O)c1ccccc1C(=O)OCC(CC)CCCC` (configuration not stated), the Potency entry was “inactive”. The same measure, in the same setting: in the case of `CCN(CC)CCc1c[nH]c2ccccc12` it was “inactive”. Turning to `c1ccc(Nc2ccc(Nc3ccccc3)cc2)cc1`, the Potency entry was “inactive”.

Consider `CN(C)C(=S)SSC(=S)N(C)C`, for which the activation was -15.4% [inconclusive] (active) and -4.77% [inconclusive] (active). As for `Oc1ccc2[nH]cc(CCCCN3CC=C(c4ccccc4)CC3)c2c1`, the Potency entry was “inactive”. `CCOP(=S)(OCC)Oc1cc(C)nc(N(CC)CC)n1`: the Potency entry was “inactive”. For the compound `COc1ccc2[nH]cc(CCN(C(C)C)C(C)C)c2c1`, the Potency result was “inactive”. Turning to `C=CCOC(=O)c1ccccc1N`, the Potency result is “inactive”.

In the case of `CC1(C)[C@H](/C=C2\CCSC2=O)[C@@H]1C(=O)OCc1coc(Cc2ccccc2)c1`, the Potency entry is “inactive”. On the same count and under the same terms, in the case of `Nc1ccccc1-c1ccccc1` it was “inactive”.

A further test shares this target. As to the kind of experiment: qHTS assay to identify small molecule antagonists of the glucocorticoid receptor (GR) signaling pathway (AID 720692; active = well fitted inhibition curve with a large enough effect in the signal ratio in the repeat runs, not every such curve was filed as active; inconclusive = weak or mixed curves, or effect the other way; inactive = no such curve, though single readings can be large or run the other way; the % refers to the signal ratio; note: potency is the fitted concentration of half-maximal effect). The note with it: GR-bla HeLa, beta-lactamase FRET ratio, dexamethasone-stimulated, 18 h; series mostly up to 58.5 µM. The procedure, abridged:
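Read-out: beta-lactamase FRET substrate fluorescence, 2 h at room temperature, in HeLa cells stably carrying a GRE-driven bla reporter. Compounds were co-incubated with 5 nM dexamethasone agonist (final) for 18 h at 37 C.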
On to `CCOP(=O)(Sc1ccccc1)Sc1ccccc1`, for which the Potency entry is “inactive”.

As to `CCC1COC(Cn2cncn2)(c2ccc(Cl)cc2Cl)O1` (configuration not stated), the Potency entry is “inactive”.

Regarding `Nc1nc(N)nc(Cl)n1`, the Potency result is “inactive”. In the case of `CCOP(=O)(OCC)Oc1nc(Cl)c(Cl)cc1Cl`, the Potency was 27.4 µM (active).

Take `C[N+]1(C)[C@@H]2CC[C@H]1CC(OC(=O)C(CO)c1ccccc1)C2` (some centres not stated): the Potency entry is “inactive”.

Regarding `O=S1(=O)OCC2C(CO1)C1(Cl)C(Cl)=C(Cl)C2(Cl)C1(Cl)Cl` (configuration not stated), the Potency is 17.4 µM (active). With `O=C(O)CCCCCCNC1c2ccccc2CCc2ccccc21`, the Potency result is “inactive”. Still for that read-out and setting: the entry for `Cc1cnc2c(C(=O)O)c(Cl)ccc2c1` is “inactive”; for `C#CCO` it is “inactive”. On the same count and under the same terms, the entry for `CCCCN(CCCC)C(=S)[S-].CCCCN(CCCC)C(=S)[S-].[Ni+2]` is “inactive”; for `CCN(CC)Cc1nccn1-c1ccc([N+](=O)[O-])cc1C(=O)c1ccccc1Cl` it is “inactive”; for `NC1CCC(CC2CCC(N)CC2)CC1` (configuration not stated) it is “inactive”. Still for that read-out and setting: the figure for `Nc1ccc(N=Nc2ccccc2)cc1` is 54.9 µM (active); for `Clc1ccc(C(c2ccc(Cl)cc2)C(Cl)Cl)cc1` it is 24.9 µM (active); for `Oc1cc(Cl)cc(Cl)c1` it is “inactive”. Turning to `CCN(CC)CCc1c[nH]c2ccccc12`, the Potency result is “inactive”.

Test system in another test: not listed separately
As to the kind of experiment: qHTS assay to identify small molecule antagonists of the glucocorticoid receptor (GR) signaling pathway - cell viability counter screen (AID 720693). Note: nearly all actives have a fitted effect of over 55% in size. Conditions: GR-bla HeLa viability, CellTiter-Glo luminescence, 18 h, with 5 nM dexamethasone present; series mostly up to 58.5 µM.
Regarding `CCOP(=O)(Sc1ccccc1)Sc1ccccc1`, the Potency entry is “inactive”. Still for that read-out and setting: in the case of `Clc1ccc(C(Cl)(Cl)Cl)cc1Cl` it was “inactive”. With `Nc1nc(N)nc(Cl)n1`, the Potency result is “inactive”.

With `ClCBr`, the Potency result is “inactive”. Regarding `CC(Cc1ccc2c(c1)OCO2)NO` (configuration not stated), the Potency entry was “inactive”. Turning to `C[C@H]1[C@H](c2ccc(Cl)cc2)SC(=O)N1C(=O)NC1CCCCC1`, the Potency entry was “inactive”. Same read-out and setting: in the case of `CCOP(=O)(OCC)Oc1nc(Cl)c(Cl)cc1Cl` it was “inactive”; in that of `CC1=C2C[C@H]3[C@@H](CC=C4C[C@@H](O)CC[C@@]43C)[C@@H]2CC[C@]12O[C@@H]1C[C@H](C)CN[C@H]1[C@H]2C`, “inactive”. Still for that read-out and setting: the entry for `FC(F)C(F)(F)OCC(Cn1cncn1)c1ccc(Cl)cc1Cl` (configuration not stated) is “inactive”; for `COC(=O)/C=C(\C)OP(=O)(OC)OC` it is “inactive”.

With `NC1CCC(CC2CCC(N)CC2)CC1` (configuration not stated), the Potency entry is “inactive”. On to `Oc1ccc2[nH]cc(CCCCN3CC=C(c4ccccc4)CC3)c2c1`, for which the Potency result was “inactive”.

Take `CCOP(=S)(OCC)Oc1cc(C)nc(N(CC)CC)n1`: the Potency entry was “inactive”. Still for that read-out and setting: in the case of `COc1ccc2[nH]cc(CCN(C(C)C)C(C)C)c2c1` it was “inactive”; in that of `C=CCOC(=O)c1ccccc1N`, “inactive”. Consider `Nc1ccccc1-c1ccccc1`, for which the Potency result was “inactive”.

The record behind these values is PubChem BioAssay (Tox21).
